Assay results taken from PubChem BioAssay (NCI).
Where “and” joins values, the source holds several entries; their conditions need not be identical. Identical values can stand only once. Compounds without any hit were thinned out: in the full panel of roughly 83,000, 20% have a hit.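 Each cell line was grown in a 96-well plate and treated with one concentration of compound for 48 hours. Values below 10 were considered active.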 Calls of active or inactive are those of the source.

The molecules below were run on MDA-MB-468 breast (assay: NCI-60 one-dose screen, 48 h (100 = growth as untreated, 0 = no growth, -100 = all killed)). Conditions: 10 µM unless noted.
For `O=c1oc2ccc(Cl)cc2c(=O)n1-c1ccc(I)cc1F`, the growth was 1.73% (active). With `Cc1[c-]onc1C.Cc1[c-]onc1C.[Ag].[Ag].[NH-]S(=O)(=O)c1ccc(N=Nc2cc(N=Nc3ccc(S([NH-])(=O)=O)cc3)c3c(NC(=O)C(Cl)Cl)cccc3c2OC(=O)C(Cl)Cl)cc1` the growth was 53.9% (inactive). In the case of `COC(=O)[C@H](Cc1cn(C)cn1)NC(=O)[C@H](CC(C)C)NC(=O)Nc1cc(C(F)(F)F)cc(C(F)(F)F)c1`, the growth is reported as -72.1% [100 µM] (active). In the case of `COc1cc(/C=C/C(=O)/C=C/c2cc3ccc(Cl)cc3[nH]c2=O)ccc1O`, the growth is reported as 98.4% (inactive). In the case of `CC(C)c1ccc(/C=N/N=C(N)N)cc1`, the growth is reported as 35.3% (inactive). With `COCCn1cc(-c2csc(-c3c[nH]c4ccc(Br)cc34)n2)c2cccnc21` the growth was 0.403% (active). In the case of `O=C(Nc1ccccc1)Oc1ccccc1-c1ccccc1`, the growth is reported as 101% (inactive). In the case of `N#C/C(=C\c1ccc(-c2ccccc2)o1)c1nc(-c2ccco2)cs1`, the growth is reported as -32.4% (active). In the case of `N#CC1c2ccccc2C=CN1C(=O)CCCl` (stereo not given), the growth is reported as 24.2% (inactive). In the case of `CC(=O)c1c[nH]c2ccc(-c3ccnc(Nc4ccc(NC(=O)C5CCCC5)c(CN5CCOCC5)c4)n3)cc12`, the growth is reported as -53.9% (active). For `COc1ccc2c(CCCc3ccc(Cl)cc3Cl)c3[n+](cc2c1OC)CCc1cc2c(cc1-3)OCO2`, the growth was -49% (active). `CCN1CCCC1CNC(=O)c1ncc(-c2ccc(C(F)(F)F)cc2)c(NC2CCCCCC2)n1` (stereo not given) was tested, and the growth was 80.8% (inactive). For `COc1ccc2occ(C3=C(c4c[nH]c5ccccc45)C(=O)N(O)C3=O)c2c1`, the growth was 95.1% (inactive). For `C/C(=N\NC(=O)c1ccc(C(C)(C)C)cc1)c1ccc(O)cc1O`, the growth was -26.3% (active). For `COc1cc(OC)c(NC(=O)c2cc3ccccc3cc2O)cc1Cl`, the growth was 75.7% (inactive). With `CN(C)c1ccc2nc3ccc(=[N+](C)C)cc-3oc2c1` the growth was -15.4% (active). For `COc1ccc(/C=C(\C#N)n2nnc3cc(Cl)ccc32)cc1`, the growth was 18.5% (inactive). With `Cn1ncc2c(=O)nc3c(-c4ccccc4)n[nH]n3c21` the growth was 101% (inactive). For `OCC1OC2C(NC(=S)N2c2ccccc2)C(O)C1O` (stereo not given), the growth was 94.6% (inactive). With `CCn1c(CSc2nc3ccccc3c(=O)n2CCc2ccccc2)n[nH]c1=S` the growth was 85.6% (inactive). With `COc1ccc2nc(-n3nc(C)cc3C)c(-n3nc(C)cc3C)nc2c1` the growth was 103% (inactive). In the case of `CCN(CC)CCNc1nc2ccccc2c2c(=O)c3cc(Cl)ccc3sc12`, the growth is reported as 56.2% (inactive). With `Nc1n[nH]c(=S)n1-c1ccc(Cl)cc1` the growth was 97.5% (inactive). With `Cc1nn(-c2ccc(Cl)cc2)c(=O)n1CCn1cnc2ccccc21` the growth was 117% (inactive). In the case of `C#Cc1ccc(-n2c(/C=C/c3ccc4ccccc4n3)nc3ncccc3c2=O)cc1`, the growth is reported as -68.1% (active). `C=CCN=C(N)SCCCCCCSC(N)=NCC=C` was tested, and the growth was 84.7% (inactive). `O=C(Cc1ccccc1)Cc1ccccc1` was tested, and the growth was 99.5% (inactive). In the case of `O=C1Nc2ccccc2/C1=C/c1ccc(COCC2CO2)n1-c1ccc(O)cc1` (stereo not given), the growth is reported as 95.9% (inactive). With `Nc1nc2c(c(=O)[nH]1)C(c1ccc3c(c1)OCO3)C=C(C(=O)O)N2` (stereo not given) the growth was 107% (inactive). `C=C1CC[C@@]2(C#N)[C@H]3[C@H](CC[C@@H]2C)[C@@H](C)C[C@@H](CC(C)(C)C#N)[C@H]13` was tested, and the growth was 59.7% (inactive). `COc1cc(-c2nc(-c3ccccc3)[nH]c2-c2ccnc(NCCCNS(=O)(=O)c3cccc(F)c3)n2)ccc1Cl` was tested, and the growth was 43.2% (inactive). With `CC(C)C1=NOC(=O)C1=Cc1cn(-c2ccccc2)nc1-c1ccc(Br)cc1` the growth was 92.2% (inactive). With `COC(=O)c1ccc2[nH]c(O)c(C(=Nc3ccc(N(C)C(=O)CN4CCN(C)CC4)cc3)c3ccc(OC)cc3)c2c1` the growth was 64.5% (inactive). `Cc1n(Cc2ccc3ccccc3n2)cc[n+]1Cc1ccc2ccccc2n1` was tested, and the growth was 8.07% (active). With `Cc1cc(N=C2C=CC(=[N+](C)C)C=C2)c(N)cc1N` the growth was 39.6% (inactive). `O=C(Cn1ccc2ccccc21)Nc1ccc(-c2nc3ccccc3s2)cc1` was tested, and the growth was -50.2% (active). For `N#Cc1cccc(NC(=O)c2cc(-c3ccc(F)cc3F)ccc2O)c1`, the growth was -4.46% (active) and -3.84% (active). `COc1ccc(-c2nn(-c3ccc(NC(=O)c4ccc(Cl)c(Cl)c4)cc3)cc2-c2ccncc2)cc1Cl` was tested, and the growth was 47% (inactive). With `Cc1cccc(NC(=O)c2sc3nc4c(cc3c2N)CN(Cc2ccccc2)CC4)c1C` the growth was 24.4% (inactive). With `Nc1nc(N)c2c(n1)NC1(C=C(O)c3ccccc31)C1=C(N2)c2ccccc2C1=O` (stereo not given) the growth was 127% (inactive).
